Screening results from PubChem.
Compounds with a hit are over-represented: about 8% of the library has one in this group of screens.
SW480 rereplic: A quantitative high throughput screen for small molecules that induce DNA re-replication in SW480 colon adenocarcinoma cells | SW480 DNA re-replication, Hoechst DNA content imaging, 48 h | Potency, µM (highest dose often 46.1 µM), actives largely listed as activators | hit rate 1.8% among 340,000; also: nearly all actives have a fitted effect of over 55% in size
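Compounds, transferred as 23 nL by pin tool, were incubated with cells for 48 hr; DNA content per nucleus was then quantified by Hoechst staining and fluorescence plate imaging.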
MCF10A rereplic: A quantitative high throughput screen for small molecules that induce DNA re-replication in MCF 10a normal breast cells; MCF 10A DNA re-replication, Hoechst nuclear intensity, 48 h; Potency, µM (titrated, usually from 46.1 µM), actives largely listed as activators; hit rate 2.9% among 350,000; AID 624296, 2012; also: nearly all actives have a fitted effect of over 50% in size
HT1080 IDH1KD tx: qHTS for induction of synthetic lethality in tumor cells producing 2HG: qHTS for the HT-1080-IDH1KD cell line; HT-1080 IDH1 knockdown viability, ATP luminescence, 48 h; Potency, µM (series often up to 46.1 µM), actives largely listed as cytotoxic; hit rate 2% among 360,000; AID 686971, 2013
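In this qHTS, HT-1080 cells depleted of IDH1 are exposed for 48 h at 37 °C to compound titrations. Toxicity is scored from CellTiter-Glo luminescence, with DMSO as full viability and medium alone as none.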
HT1080-NT tox: qHTS for induction of synthetic lethality in tumor cells producing 2HG: qHTS for the HT-1080-NT fibrosarcoma cell line. HT-1080-NT fibrosarcoma viability, CellTiter-Glo ATP luminescence, 48 h. Potency, µM (series often up to 46.1 µM), most hits filed as cytotoxic. hit rate 1.6% among 360,000. AID 686970, 2013;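 also: NT is the 2HG producing partner of a matched IDH1 knockdown line; nearly all actives have a fitted effect of over 55% in size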
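Toxicity toward the 2HG-producing NT line was scored as %Activity, normalised to DMSO and no-cell wells, from CellTiter-Glo luminescence after 48 hours' treatment.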
KB-V1 MDR tox: qHTS assay for MDR1-selective chemotherapeutics: Primary screen using the drug-selected MDR subline cells KB-V1 | KB-V1 MDR cells viability, CellTiter-Glo, 72 h | Potency, µM (highest dose often 46.1 µM), usual class: cytotoxic | hit rate 3.4% among 400,000 | AID 1347076, 2019; also: nearly all actives have a fitted effect of over 60% in size
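Potencies derive from concentration-effect curves fitted to normalized luminescence (CellTiter-Glo) of KB-V1 cells treated for 72 h at 37 degrees C in phenol-red-free DMEM containing 10% FBS.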
KB-3-1 cytotox: qHTS assay for MDR1-selective chemotherapeutics: Primary screen using the parental adenocarcinoma cell KB-3-1. KB-3-1 viability, CellTiter-Glo ATP luminescence, 72 h. hit rate 1.4% among 400,000. Potency, µM (titrated, usually from 46.1 µM), usual class: cytotoxic; also: nearly all actives have a fitted effect of over 60% in size
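Luminescent ATP read-out (CellTiter-Glo) measures survival of drug-naive KB-3-1 cells after 72 h compound exposure at 37 °C. Titration series was screened from lowest to highest concentration, with DMSO vehicle plates as background controls.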
Large screens that a line does not name were inactive. Calls follow the shape of the dose curve; as a rule, active = well fitted curve in the direction sought with a large enough effect; inconclusive = small, poorly fitted or top-dose-only effect, or another doubt; inactive = no such curve, though single readings can be large; an effect the other way counts as inactive or inconclusive.

Cc1cccc(-n2c(=O)c3c(c4cc(C)ccc4n3C)n(CC(=O)Nc3ccc(C)cc3C)c2=O)c1	none (no result: SW480 rereplic, MCF10A rereplic, HT1080 IDH1KD tx, HT1080-NT tox)
COC(=O)CNC(c1ccccc1)c1cc(Cl)ccc1NC(=O)c1cccc(Cl)c1 (stereo not given)	SW480 rereplic inconclusive, MCF10A rereplic inconclusive, KB-V1 MDR tox 5.2µM
CCOc1ccc(C(=O)Nc2ccccc2N2CCCC2)cc1	SW480 rereplic inconclusive, MCF10A rereplic inconclusive, KB-V1 MDR tox inconclusive, KB-3-1 cytotox 23.1µM
Cc1cccc(N=N/C(=C\O)C(=O)c2cccs2)c1	MCF10A rereplic inconclusive, HT1080 IDH1KD tx 13µM, HT1080-NT tox inconclusive, KB-V1 MDR tox 25.9µM
CC(C)(C)C(=O)Cn1ncc(Cl)c(Cl)c1=O	SW480 rereplic inconclusive, MCF10A rereplic 2.06µM, HT1080 IDH1KD tx inconclusive, HT1080-NT tox 13µM, KB-V1 MDR tox inconclusive
Brc1ccc(CSc2ccc3nnc(-c4ccccn4)n3n2)cc1	KB-V1 MDR tox 15µM
O=C(O)CCCCn1c(SCC(=O)Nc2ccccc2C(F)(F)F)nc2ccsc2c1=O	none
CCCCN(CCCNC(=O)c1c(C)oc2nc[nH]c(=O)c12)Cc1ccccc1	none (no result: SW480 rereplic, MCF10A rereplic, HT1080 IDH1KD tx, HT1080-NT tox)
CNc1nc(NCc2ccccc2)c2ccccc2n1	MCF10A rereplic inconclusive, HT1080 IDH1KD tx inconclusive, HT1080-NT tox inconclusive, KB-3-1 cytotox inconclusive
O=C(OCn1ncc(Cl)c(Cl)c1=O)c1ccccc1Cl	SW480 rereplic 7.31µM, MCF10A rereplic 5.8µM, HT1080 IDH1KD tx 5.8µM, HT1080-NT tox 7.31µM, KB-V1 MDR tox inconclusive, KB-3-1 cytotox 3.66µM
COc1ccccc1NC(=O)CN(c1cc(C)cc(C)c1)S(=O)(=O)c1c(C)[nH]c(=O)[nH]c1=O	none (no result: SW480 rereplic, MCF10A rereplic, HT1080 IDH1KD tx, HT1080-NT tox)
O=C(c1cccs1)N1CCN(c2ccc(F)cc2)CC1	none
O=C(c1ccccc1)c1nn(-c2cccc(Cl)c2)c2nc(-c3ccccc3)cc(=O)n12	KB-V1 MDR tox 4.1µM, KB-3-1 cytotox inconclusive
COc1cc(/C=C2/SC(=O)NC2=O)ccc1Oc1ccc([N+](=O)[O-])cc1[N+](=O)[O-]	SW480 rereplic 13µM, MCF10A rereplic inconclusive
O=C(NC(=S)N1CCN(c2ccc([N+](=O)[O-])cc2)CC1)c1ccccc1	none
O=C(COC(=O)c1ccccc1OCc1cccc(Br)c1)Nc1ccc(Br)cc1	KB-3-1 cytotox inconclusive (no result: SW480 rereplic, MCF10A rereplic, HT1080 IDH1KD tx, HT1080-NT tox)
CCCCn1c(-c2ccc(Cl)c(Cl)c2)nc2cc3[nH]c(=O)c(C(C)C)nc3cc21	MCF10A rereplic 14.6µM
COc1ccc(OC)c(-c2cc(C(=O)Nc3cnn(Cc4ccc(Cl)cc4Cl)c3)no2)c1	KB-V1 MDR tox inconclusive (no result: SW480 rereplic, MCF10A rereplic, HT1080 IDH1KD tx, HT1080-NT tox)
COC(=O)c1ccc(COc2cccc3c2CCN(Cc2ccccc2)C3=O)o1	MCF10A rereplic inconclusive, KB-V1 MDR tox inconclusive
CN(C(=S)Oc1ccc(C(=O)Nc2ccccc2)cc1)c1ccccc1	SW480 rereplic inconclusive, KB-V1 MDR tox 2.91µM, KB-3-1 cytotox inconclusive
O=C(Nc1ccccc1N1CCCCC1)c1ccc(OC(F)F)cc1	MCF10A rereplic 13µM
O=C(Nc1cc(F)ccc1F)c1cnn2c1NC(=C1CC1)C=C2C(F)F	KB-V1 MDR tox inconclusive (no result: SW480 rereplic, MCF10A rereplic, HT1080 IDH1KD tx, HT1080-NT tox)
Cc1nc2c3cc(Cl)ccc3n(CCN3CCOCC3)c2s1	SW480 rereplic inconclusive, MCF10A rereplic inconclusive, HT1080 IDH1KD tx 21µM, HT1080-NT tox 23µM, KB-V1 MDR tox inconclusive, KB-3-1 cytotox inconclusive
COc1ccc2cc(CN(CC3CCCO3)C(=O)Nc3ccccc3OC)c(=O)[nH]c2c1 (stereo not given)	SW480 rereplic 14.6µM, MCF10A rereplic 18.4µM, HT1080 IDH1KD tx 2.31µM, HT1080-NT tox 2.59µM, KB-V1 MDR tox 11.6µM, KB-3-1 cytotox 5.17µM
CN(C)c1ccc(/C=C2/CCCc3c2nc2ccccc2c3C(=O)O)cc1	none (no result: SW480 rereplic, MCF10A rereplic, HT1080 IDH1KD tx, HT1080-NT tox)
O=C(CSc1n[nH]c(-c2ccccc2Cl)n1)N1CCN(c2ccc(F)cc2)CC1	none (no result: SW480 rereplic, MCF10A rereplic, HT1080 IDH1KD tx, HT1080-NT tox)
CN(C)CCCN1C(=O)c2cc3ccccc3cc2C1=O	none
